# Screening results from PubChem BioAssay.
# TDP1 cell noCPT = qHTS for Inhibitors of human tyrosyl-DNA phosphodiesterase 1 (TDP1): qHTS in cells in absence of CPT; DT40 Tdp1-/- hTDP1 cells, no CPT, ATP luminescence, 48 h; Potency, µM (series often up to 46.2 µM), usual class: inhibitors; actives 15% (n = 420,000); AID 686978, 2013; note: nearly all actives have a fitted effect of over 55% in size
#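 DT40 Tdp1-/-;hTDP1 cells, no CPT (DMSO vehicle only), 400 cells/well; compounds pin-transferred; ≥48 hr, 37 °C; CellTiter-Glo 30 min RT dark, luminescence read.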
# IL1B secr inh = qHTS for Inhibitors of Inflammasome Signaling: IL-1-beta AlphaLISA Primary Screen; THP-1 LPS/ATP IL-1B secretion, AlphaLISA, 16 h; stronger effect = lower value; actives 4.7% (n = 360,000); activity change, % at 57.5 µM; in the data active = activity change below about -50%; inconclusive = mostly about -30% to -49%
#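 Secreted IL-1B measured by AlphaLISA bead assay after 16 h compound exposure of THP-1 cells; compounds (final up to 57.5 uM) added 1 h before LPS (250 ng/mL) and ATP (1.25 mM) stimulation; lower signal means less secretion.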
# DT40 TDP1 CPT = qHTS for Inhibitors of human tyrosyl-DNA phosphodiesterase 1 (TDP1): qHTS in cells in presence of CPT; chicken DT40 Tdp1-/-;hTDP1 cells + 20 nM CPT, ATP luminescence, 48 h; actives 12% (n = 420,000); Potency, µM (series often up to 46.2 µM), hits mostly inhibitors; note: nearly all actives have a fitted effect of over 55% in size
#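 Cell growth measured by CellTiter-Glo luminescence after a minimum 48 h, 37 C compound exposure with 20 nM CPT in Tdp1-knockout DT40 cells stably expressing hTDP1, seeded 400/well; qHTS titration format.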
# HepG2 tox = qHTS for Inhibitors of TGF-b: Cytotox Counterscreen. HepG2 CAGA-GFP viability, ATP luminescence, 18 h. Potency, µM (titrated, usually from 46.1 µM), actives largely listed as cytotoxic. actives 0.76% (n = 410,000). AID 588856, 2011
#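 CellTiter-Glo luminescence gave cytotoxicity after 18 hours at 37 degrees C. The cells were HepG2 CAGA-GFP in 1% FBS DMEM, stimulated with 500 pg/mL TGF-beta after compound addition. %Activity was normalised to no-cell wells (complete cell-killing) and DMSO (no toxicity), and curves were fitted and classified.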
# TGFb inhibitor = qHTS for Inhibitors of TGF-b | HepG2 CAGA-GFP TGF-b/SMAD3 reporter, GFP fluorescence, 18 h; TGF-beta stimulated, 500 pg/mL final | Potency, µM (top dose mostly 46.1 µM), usual class: inhibitors | actives 1.2% (n = 410,000) | AID 588855, 2011; note: nearly all actives have a fitted effect of over 65% in size
#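 Inhibition was scored as loss of TGF-beta-induced (500 pg/mL final, 18 hours, 37 degrees C) GFP in HEPG2 cells carrying a CAGA-GFP reporter, in DMEM with 1% FBS. Well GFP was summed per cell; Activity was normalised to unstimulated and stimulated DMSO wells, then concentration-response fitting.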
# S-ASM inh = Inhibitors of Secretory Acid Sphingomyelinase (S-ASM): qHTS; placental ASM, HMU-PC fluorogenic substrate, 60 min; Potency, µM (top dose mostly 57.5 µM), most hits filed as inhibitors; actives 0.006% (n = 340,000); Sphingomyelin phosphodiesterase (Homo sapiens), P17405; AID 504937, 2011
# Target sequence (P17405 47-631 limits assumed): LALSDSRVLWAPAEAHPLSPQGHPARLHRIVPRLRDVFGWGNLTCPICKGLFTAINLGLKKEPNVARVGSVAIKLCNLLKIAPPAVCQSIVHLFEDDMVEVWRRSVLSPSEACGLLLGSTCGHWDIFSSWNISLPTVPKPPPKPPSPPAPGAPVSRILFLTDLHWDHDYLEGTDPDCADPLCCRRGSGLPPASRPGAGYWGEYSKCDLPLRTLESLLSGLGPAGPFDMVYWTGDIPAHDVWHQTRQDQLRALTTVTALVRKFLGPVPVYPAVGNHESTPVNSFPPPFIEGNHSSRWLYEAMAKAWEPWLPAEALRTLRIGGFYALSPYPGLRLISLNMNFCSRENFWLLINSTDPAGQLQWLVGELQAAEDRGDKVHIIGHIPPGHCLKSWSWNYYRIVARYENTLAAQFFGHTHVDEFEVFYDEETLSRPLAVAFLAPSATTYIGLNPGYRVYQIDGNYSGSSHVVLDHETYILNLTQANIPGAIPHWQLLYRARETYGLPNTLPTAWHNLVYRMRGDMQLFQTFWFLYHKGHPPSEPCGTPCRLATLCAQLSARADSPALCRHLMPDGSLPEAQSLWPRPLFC
#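 Fluorescence read-out (Ex 386 nm, Em 447 nm) after stopping the reaction at pH 10. Enzyme: ASM from human placenta; substrate HMU-PC0, 9 uM final; 60 min, 37 °C. Compound preincubation 10 min, ambient temperature.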
# Numbers stand for hits; . = inactive; ? = inconclusive; / = not tested or not shown. An excerpt weighted towards active compounds, which were near 19% of everything screened. Unless noted, calls come from the whole dose curve; as a rule, active = well fitted curve in the direction sought with a large enough effect; inconclusive = small, poorly fitted or top-dose-only effect, or another doubt; inactive = no such curve, though single readings can be large; an effect the other way counts as inactive or inconclusive.
SMILES,TDP1 cell noCPT,IL1B secr inh,DT40 TDP1 CPT,HepG2 tox,TGFb inhibitor,S-ASM inh
CS(=O)(=O)N1CCN(c2nc(-c3cccs3)nc3ccccc23)CC1,11µM,/,16µM,/,/,/
COc1ccc(CCN2C(=O)NC(NS(=O)(=O)c3ccc(NC(C)=O)cc3)(C(F)(F)F)C2=O)cc1OC (stereo not given),.,.,.,.,.,.
CCOC(=O)C[N+](C)(C)CCOC1CC2CCC1(C)C2(C)C (stereo not given),7.3µM,.,16µM,.,.,.
O=C(Nc1cc(Cl)cc(Cl)c1)c1ccc(F)c(S(=O)(=O)NC2CCCC2)c1,18µM,/,16µM,.,?,/
Cc1nc2ccccc2c2oc(C(=O)Nc3ccc4c(c3)OCCO4)cc12,14.6µM,.,14.6µM,.,.,.
Clc1ccc2nc(N3CCNCC3)nc(-c3ccccc3)c2c1,9.2µM,-95,18µM,13µM,?,.
CCC(C)NC(=O)C1c2ccccc2C(=O)N1Cc1cc(OC)ccc1OC (stereo not given),.,.,.,.,.,.
O=C(NC1CCCCC1)C(c1ccccc1F)n1c(=O)c(-c2ccco2)nc2ccccc21 (stereo not given),16.4µM,.,?,/,/,/
Cc1cc(C)nc(NC(=O)c2ccc(C)c([N+](=O)[O-])c2)n1,.,.,.,.,.,.
Nc1cc(S(=O)(=O)c2ccc(O)c(N)c2)ccc1O,.,.,.,.,.,.
COc1ccc(N2CCN(Cc3nc4scc(-c5cccs5)c4c(=O)[nH]3)CC2)cc1,?,-69,.,.,.,.
CC(C)NC(=O)N1CCCC2(CCN(C(=O)c3cccc(F)c3)CC2)C1,.,/,.,/,/,/
O=C(CNC(=O)c1ccc(Br)o1)Nc1ncccc1O,.,.,.,.,.,.
COCCn1c(-c2ccc(OC(F)(F)C(F)C(F)(F)F)cc2)nc2c1c(=O)[nH]c(=O)n2CC(C)C (stereo not given),?,.,21µM,.,?,.
CSc1ncc2c(n1)-c1cc(C)ccc1SC2,5.2µM,.,2.6µM,.,?,.
COC(=O)c1ccc(CSC(=N)N)o1,?,/,16.4µM,.,.,.
O=C(NC1CCCC1)C1C(c2ccccc2)=Nc2ccccc2N1C(=O)c1cc(Cl)cc(Cl)c1 (stereo not given),29µM,.,18µM,/,/,/
CC(C)(C)c1ccc(C(O)CCCN2CCC(C(O)(c3ccccc3)c3ccccc3)CC2)cc1 (stereo not given),4.61µM,.,5.8µM,.,.,.
O=C(c1ccc(COc2ccccc2Br)cc1)N1CCCCC1,16µM,-58,15µM,.,.,.
Cc1cc(=O)oc2cc(OCC(=O)Nc3nnc(C(C)C)s3)ccc12,.,.,.,.,.,.
CCC(C(=O)Nc1cc(OC)cc(OC)c1)n1nc(-c2ccc(C)c(C)c2)ccc1=O (stereo not given),?,/,?,.,?,/
CC1CCN(c2nc3ccc(C(=O)NCCCN4CCCCC4)cc3s2)CC1,23.1µM,.,?,.,.,.
Cc1c(Cl)cccc1NC(=O)c1ccc2c(c1)CCN2S(=O)(=O)c1ccccc1,?,/,?,.,.,/
COc1cccc(NC(=O)Nc2cccs2)c1,?,.,?,.,.,.
